Reference: PubChem BioAssay AID463173 (ICCB-Longwood Screening Facility, Harvard Medical School, 2010)
Among all 52,000 compounds or so, about 4,300 (8.3%) were called active. Cut-off read from the data, not from the text of the source: active = survival mostly below about 52% (no sharp cut-off); inactive = mostly above about 56%. Only a selection was taken, and actives are over-represented in it overall.

These compounds were tested on DeltatarO mutant (assay: growth inhibition of S. aureus wild type versus tarO mutant, primary screen, teichoic acid synthesis inhibitors, RN4220, OD600 (AID 463173)). Conditions: OD600, 18 h, stronger effect = lower value, screened at 18.75 µg/mL (by protocol).

Row | Compound | survival
1 | Cc1cccc(NC(=O)C2CCCN(S(=O)(=O)c3cccc4nonc34)C2)c1 (configuration not stated) | 92% (inactive)
2 | COc1cccc(C2C(C(=O)Nc3cccnc3)=C(C)Nc3nc(SCc4ccccc4)nn32)c1 (configuration not stated) | 81% (inactive)
3 | COc1ccc(N2CCN(C(=O)c3cn(C)c4ccc(S(=O)(=O)N(C)C5CCCCC5)cc4c3=O)CC2)cc1 | 93% (inactive)
4 | CC(C)Cc1nn2c(=O)cc(COC(=O)c3ccc4c(c3)OCO4)nc2s1 | 73% (inactive)
5 | Cc1ccc(N2CC(c3nc4ccccc4n3CCC3CCCCC3)CC2=O)cc1 (configuration not stated) | 64% (inactive)
6 | Cc1cc(/C=C(\C#N)C(=O)Nc2ccccc2)c(C)n1-c1ccc(F)cc1 | 59% (inactive)
7 | CCOC(=O)CN1C(C(=O)c2ccccc2)=C(OC(=O)c2ccccc2)c2ccccc2S1(=O)=O | 56% (inactive)
8 | COc1ccc(-c2noc(-c3ccc(NCc4ccco4)c([N+](=O)[O-])c3)n2)cc1 | 43% (inactive)
9 | Cc1cc(Cl)ccc1OCC(=O)N(Cc1sccc1C)C1CCS(=O)(=O)C1 (configuration not stated) | 74% (inactive)
10 | CC(=O)N1CCCC1c1nc2ccccc2n1Cc1ccccc1F (configuration not stated) | 61% (inactive)
11 | CCN1CCN(c2cc(C)c3cc(NC(=O)c4cc(OC)c(OC)c(OC)c4)ccc3n2)CC1 | 78% (inactive)
12 | Cc1ccc(NC(=O)c2nnn(Cc3cccc(C(F)(F)F)c3)c2N)c(C)c1 | 86% (inactive)
13 | Cc1noc(-c2ccc(-c3noc(-c4cccc(F)c4)n3)cc2)n1 | 76% (inactive)
14 | CCOC(=O)c1c(S(=O)(=O)NCC(=O)Nc2ccc(C)c(N(C)C)c2)c(C)n(C)c1C | 79% (inactive)
15 | Cc1ccc(S(=O)(=O)C(CNC(=O)c2ccc(F)c(F)c2)c2ccco2)cc1 (configuration not stated) | -5% (active)
16 | CCCN(c1ccc(C(C)C)cc1)S(=O)(=O)c1ccc2c(c1)n(C)c(=O)c(=O)n2C | 84% (inactive)
17 | C=Cc1ccc(Cn2nc(-c3ccc(C)c(S(=O)(=O)N(CC)CC)c3)ccc2=O)cc1 | 53% (inactive)
18 | COc1cccc(C(c2c(O)cc(C)n(Cc3ccco3)c2=O)N2CCC(C)CC2)c1 (configuration not stated) | 74% (inactive)
19 | CCOc1ccc(OCCOCCn2c(-c3ccc(Cl)cc3)nc3ccccc3c2=O)cc1 | 26% (active)
20 | CCOc1ccccc1NC(=O)N1c2ccccc2Sc2ccccc21 | 55% (inactive)
21 | CN(c1ccc(C(=O)NCC2CCCO2)cc1)S(C)(=O)=O (configuration not stated) | 74% (inactive)
22 | Cc1oc2ccc(O)c(CN(C)Cc3ccccc3)c2c1C(=O)Nc1cccc(Cl)c1C | 11% (active)

Row | Compound | survival
23 | O=C(c1ccc(CS(=O)c2ccccc2Cl)o1)N1CCN(c2ccccc2F)CC1 (configuration not stated) | 84% (inactive)
24 | COc1ccc(NC(=O)Cn2c(C)cc3ccccc3c2=O)c(OC)c1 | 59% (inactive)
25 | Cc1ccc(C)c(NC(=O)CSc2c3c(nc4ccc(Cl)cc24)CCCC3)c1 | 53% (inactive)
26 | COc1ccc(NC(=O)C2CCN(S(=O)(=O)c3ccc4c(c3)CCCC(=O)N4)CC2)cc1Cl | 78% (inactive)
27 | Cc1nc2ccc(S(=O)(=O)CCC(=O)Nc3ccc(Cl)cc3)cc2s1 | 44% (inactive)
28 | COc1cc(OC)c(NC(=O)C2=C(C)C(=O)OC23CCN(C(C)=O)CC3)cc1Cl | 75% (inactive)
29 | CCc1ccc(-c2cc(C)no2)cc1S(=O)(=O)Nc1ccc(Cl)cn1 | 17% (active)
30 | Cc1ccc2c(=O)cc(C(=O)Nc3ccc(S(=O)(=O)N4CCCC(C)C4)cc3)oc2c1C (configuration not stated) | 51% (active)
31 | C=C(C)Cn1c(SCC(=O)c2ccc(OC)cc2)nc2sc3c(c2c1=O)CCCC3 | 75% (inactive)
32 | CCn1cc(CNC(=O)c2cc(-c3ccc(C)c(C)c3)nc3ccccc23)c(C)n1 | 123% (inactive)
33 | Cc1ccc(CN(Cc2ccco2)C(=O)c2oc3ccc(C)cc3c2C)cc1 | 54% (inactive)
34 | COC(=O)c1ccccc1NC(=O)CCC(=O)N1CCOc2ccccc21 | 65% (inactive)
35 | Cc1sc2c(c1C)c(=O)n(CCc1ccccc1)c(=O)n2Cc1ccc(C(C)(C)C)cc1 | 87% (inactive)
36 | Cc1cccc(NC(=O)c2oc3ccc(S(=O)(=O)N4CCCCC4)cc3c2C)c1C | 71% (inactive)
37 | CCSc1ncc(Cl)c(C(=O)N2CCN(c3ccc(OC)cc3)CC2)n1 | 83% (inactive)
38 | Cc1ccc(C(=O)Nc2ccc3oc(-c4cccnc4)nc3c2)cc1 | 83% (inactive)
39 | CCCCc1nc2ccccc2n1CC(=O)N(COCC)c1c(C)cccc1CC | -12% (active)
40 | CCC(c1nnnn1CCOC)N1CCN(c2nc3ccccc3s2)CC1 (configuration not stated) | 87% (inactive)
41 | COc1ccc(Cc2nc3ccc(C(=O)NCc4cc(Br)ccc4OC)cc3o2)cc1 | 93% (inactive)
42 | COc1ccccc1NC(=O)CSc1nc2ccccc2c2nc(-c3ccccc3)nn12 | 90% (inactive)
43 | CCOC(=O)c1c(C)[nH]c(CCC(=O)NCc2ccccc2C)c1C | 80% (inactive)
44 | COc1ccc(C(C(=O)NC2CCCC2)N(Cc2ccc(C)cc2)C(=O)c2ccn[nH]2)cc1OC (configuration not stated) | 104% (inactive)

Row | Compound | survival
45 | COc1ccc(NC(=O)c2c(NC(=O)C(F)(F)F)sc3c2CCCCC3)cc1 | 2% (active)
46 | COc1ccc(OCC(=O)N(Cc2ccc(C)o2)C2CCS(=O)(=O)C2)cc1 (configuration not stated) | 85% (inactive)
47 | CCCCCCNc1nc(Oc2ccccc2)nc(Oc2ccccc2)n1 | 62% (inactive)
48 | CCOC(=O)c1c(NC(=O)c2cc(=O)c3c(C)cc(C)cc3o2)sc(C)c1C | 61% (inactive)
49 | CCOc1ccc(CNC(=O)c2cccc(NC(=O)N3CCSc4ncccc43)c2)cc1OC | 92% (inactive)
50 | COc1ccccc1NC(=O)CSc1nnc2c3ccccc3n(C(C)C)c2n1 | 33% (active)
51 | CCOc1ccc(CCNC(=O)CS(=O)(=O)Cc2nc(-c3ccc(OC)cc3)oc2C)cc1 | 83% (inactive)
52 | CCOC(=O)C1CCCN(S(=O)(=O)c2ccc(Cl)cc2)C1 (configuration not stated) | 95% (inactive)
53 | CC(C)NC(=O)CCn1c(SCc2c(F)cccc2Cl)nc2c(sc3ccccc32)c1=O | 67% (inactive)
54 | CCCn1cc(S(=O)(=O)c2cccc(Cl)c2)c(=O)c2cc(F)c(N3CCN(CC)CC3)cc21 | 115% (inactive)
55 | CCC1CN(C(=O)NCc2cccc(OC)c2)c2cc(Cl)ccc2O1 (configuration not stated) | 43% (active)
56 | Cc1ccc(-c2nc3ccccn3c2Nc2ccc3c(c2)OCO3)o1 | 34% (active)
57 | Cc1ccc(OCC(=O)OC2=C(C(=O)c3ccccc3)N(C)S(=O)(=O)c3ccccc32)cc1 | 82% (inactive)
58 | COc1cc(OC)c(NC(=O)CN(C)S(=O)(=O)c2ccc3c(c2)CCCC(=O)N3)cc1Cl | 6% (active)
59 | CCC(CC)c1nn2c(=O)cc(COc3ccc(NC(=O)c4ccccc4C)cc3)nc2s1 | 81% (inactive)
60 | CC(=O)Nc1ccc(NC(=O)c2ccc(COc3ccc(Cl)cc3Cl)o2)cc1 | 46% (active)
61 | Cc1ccccc1Nc1c(-c2ccc(Br)o2)nc2ccc(Cl)cn12 | 37% (active)
62 | COc1ccc(-c2noc(CSc3nnc(C)n3-c3ccc(C)cc3)n2)cc1 | 57% (active)
63 | CCN(c1ccccc1)S(=O)(=O)c1nnc(NC(=O)c2ccccc2OC)s1 | 47% (inactive)
64 | Cc1cccc(CN2C(=O)c3ccccc3Sc3ccc(C(=O)NCc4ccco4)cc32)c1 | 102% (inactive)
65 | COc1ccc(-c2nc(C)c(CCNC(=O)C(=O)Nc3c(C)cccc3C)s2)cc1OC | 85% (inactive)
66 | Cn1c(=O)c2c(nc(NCc3ccccc3)n2Cc2ccc(Cl)c(Cl)c2)n(C)c1=O | 42% (inactive)

Row | Compound | survival
67 | CN(C)c1ccc(C(CC(=O)O)NC(=O)c2ccc(Cl)cc2)cc1 (configuration not stated) | 104% (inactive)
68 | COc1ccc(-n2c(C)nnc2SCc2nc(-c3ccc(OC)c(OC)c3)no2)cc1 | 71% (inactive)
69 | CN(C(=O)c1nn(C)c2c1COc1ccccc1-2)c1cccc(C(F)(F)F)c1 | 81% (inactive)
70 | CCOC(=O)c1c(C)n(-c2ccccc2)c2ccc(OC(=O)COc3ccccc3)cc12 | 70% (inactive)
71 | O=C(Nc1ccc2oc(-c3ccc4ccccc4c3)nc2c1)c1cc(Cl)ccc1Cl | 86% (inactive)
72 | CCC(CC)C(=O)Nc1cc(-c2nc3cccnc3s2)ccc1C | 57% (active)
73 | CC(=O)c1ccc(C(=O)N(Cc2cccnc2)c2nc3c(C)c(C)ccc3s2)cc1 | -1% (active)
74 | COc1cccc(-n2c(=O)c3c(C)c(C)sc3n(CC(=O)NCCc3ccc(OC)c(OC)c3)c2=O)c1 | 94% (inactive)
75 | CCOC(=O)c1cccnc1SCC(=O)Nc1ccc(C)cc1C | 79% (inactive)
76 | CCc1ccc(Cc2cnc(NC(=O)c3ccc4c(c3)CC(c3ccccc3)OC4=O)s2)cc1 (configuration not stated) | 51% (inactive)
77 | O=C(CCSCc1cccc(Cl)c1)NCCc1ccc(Cl)cc1 | 76% (inactive)
78 | O=[N+]([O-])c1cc(-c2nc(-c3ccccc3)no2)ccc1NCc1cccnc1 | 47% (active)
79 | CCCCNC(=O)CN1CCN(c2ncc(NC(=O)c3ccc(Cl)cc3)cc2C(=O)O)CC1 | 94% (inactive)
80 | O=c1c(NCc2cccs2)nccn1-c1ccccc1 | 68% (inactive)
81 | CCOc1nc(Nc2ccccc2)nc(OCC)n1 | 115% (inactive)
82 | COc1ccc(NC(=O)c2cn(-c3ccccc3)nc2-c2ccc(C)cc2)cc1 | 63% (inactive)
83 | COCCNc1oc(-c2ccccc2)nc1S(=O)(=O)c1ccc(Br)cc1 | 79% (inactive)
84 | O=C(c1ccco1)c1cn(CCOc2ccc(Cl)cc2)c2ccccc12 | 78% (inactive)
85 | Cc1ccc(CNC(=O)c2cc3sc(Cl)cc3n2C)cc1 | 80% (inactive)
86 | COc1ccc(NC(=O)CN(c2ccccc2OC)S(C)(=O)=O)c(OC)c1 | 75% (inactive)
87 | COc1ccc(OC)c(NC(=O)/C=C/c2ccc(C)o2)c1 | 40% (active)
